In PubChem BioAssay AID1159580 (chemical genetic matrix, 2015):
“And” between values parts separate entries of the source, which are not always exact repeats. Equal values may be shown once. About 2,000 (36%) of roughly 5,500 compounds were called active. Another 18% or so got no clear call; they are omitted. No stated cut-off is given here; in the data, active means normalized growth mostly below about 0.91 (no sharp cut-off); inconclusive means no clear call, values can overlap the other calls; inactive means mostly above about 0.92. The list shows a part of the results.

Experiment: chemical genetic growth profiling, strain panel (AID 1159580);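 further: tested at 20 µM; growth read once vehicle control cultures reached saturation at 30 °C; 1 = growth at the plate median or of vehicle wells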
Conditions: S. cerevisiae deletion strains, growth OD

Question: Which normalized growth (locus YAL021C, strain ccr4, stronger effect = lower value) does the source give for CC(C)=CCc1c2c(c3occ(-c4ccc(O)c(O)c4)c(=O)c3c1O)C=CC(C)(C)O2 here?
Answer: 0.95 (inactive)

Question: And the normalized growth (locus YAL026C, strain drs2, stronger effect = lower value)?
Answer: 0.945 (inactive)

Question: What about the normalized growth (locus YAL030W, strain snc1, stronger effect = lower value) of the same compound?
Answer: 0.961 (inactive)

Question: And the normalized growth (locus YBL061C, strain skt5, stronger effect = lower value)?
Answer: 0.949 (inactive)

Question: And the normalized growth (locus YBR009C, strain hhf1, stronger effect = lower value)?
Answer: 0.931 (inactive)

Question: What about the normalized growth (locus YBR021W, strain FUR4, stronger effect = lower value) of the same compound?
Answer: 0.518 (active)

Question: And the normalized growth (locus YBR023C, strain chs3, stronger effect = lower value)?
Answer: 0.937 (inactive)

Question: What about the normalized growth (locus YBR171W, strain sec66, stronger effect = lower value) of the same compound?
Answer: 0.98 (inactive)

Question: And the normalized growth (locus YBR229C, strain ROT2, stronger effect = lower value)?
Answer: 0.548 (active)

Question: What about the normalized growth (locus YBR231C, strain swc5, stronger effect = lower value) of the same compound?
Answer: 0.895 (active)

Question: What about the normalized growth (locus YBR279W, strain paf1, stronger effect = lower value) of the same compound?
Answer: 0.956 (inactive)

Question: And the normalized growth (locus YCL011C, strain gbp2, stronger effect = lower value)?
Answer: 0.944 (inactive)

Question: And the normalized growth (locus YCL016C, strain dcc1, stronger effect = lower value)?
Answer: 0.961 (inactive)

Question: And the normalized growth (locus YCL029C, strain bik1, stronger effect = lower value)?
Answer: 0.616 (active)

Question: What about the normalized growth (locus YCL069W, strain vba3, stronger effect = lower value) of the same compound?
Answer: 0.992 (inactive)

Question: What about the normalized growth (locus YCR088W, strain abp1, stronger effect = lower value) of the same compound?
Answer: 0.997 (inactive)

Question: What about the normalized growth (locus YDL005C, strain med2, stronger effect = lower value) of the same compound?
Answer: 0.988 (inactive)

Question: What about the normalized growth (locus YDL035C, strain GPR1, stronger effect = lower value) of the same compound?
Answer: 0.238 (active)

Question: What about the normalized growth (locus YDL040C, strain nat1, stronger effect = lower value) of the same compound?
Answer: 1 (inactive)

Question: And the normalized growth (locus YDL074C, strain BRE1, stronger effect = lower value)?
Answer: 0.313 (active)

Question: And the normalized growth (locus YDL101C, strain DUN1, stronger effect = lower value)?
Answer: 0.256 (active)

Question: What about the normalized growth (locus YDL134C, strain PPH21, stronger effect = lower value) of the same compound?
Answer: 0.235 (active)

Question: What about the normalized growth (locus YDL185W, strain tfp1, stronger effect = lower value) of the same compound?
Answer: 0.966 (inactive)

Question: And the normalized growth (locus YDL192W, strain arf1, stronger effect = lower value)?
Answer: 0.66 (active)

Question: What about the normalized growth (locus YDR001C, strain nth1, stronger effect = lower value) of the same compound?
Answer: 1 (inactive)

Question: What about the normalized growth (locus YDR069C, strain doa4, stronger effect = lower value) of the same compound?
Answer: 0.845 (active)

Question: And the normalized growth (locus YDR101C, strain arx1, stronger effect = lower value)?
Answer: 0.747 (active)

Question: And the normalized growth (locus YDR137W, strain rgp1, stronger effect = lower value)?
Answer: 1 (inactive)

Question: And the normalized growth (locus YDR159W, strain sac3, stronger effect = lower value)?
Answer: 0.959 (inactive)

Question: And the normalized growth (locus YDR162C, strain NBP2, stronger effect = lower value)?
Answer: 0.155 (active)

Question: What about the normalized growth (locus YDR195W, strain ref2) of the same compound?
Answer: 1.01 (inactive)

Question: What about the normalized growth (locus YDR297W, strain sur2, stronger effect = lower value) of the same compound?
Answer: 0.924 (inactive)

Question: And the normalized growth (locus YDR318W, strain mcm21, stronger effect = lower value)?
Answer: 0.721 (active)

Question: And the normalized growth (locus YDR334W, strain swr1, stronger effect = lower value)?
Answer: 0.969 (inactive)

Question: And the normalized growth (locus YDR335W, strain msn5, stronger effect = lower value)?
Answer: 0.953 (inactive)

Question: And the normalized growth (locus YDR388W, stronger effect = lower value)?
Answer: 0.776 (active)

Question: And the normalized growth (locus YDR392W, strain spt3, stronger effect = lower value)?
Answer: 0.782 (inactive)

Question: What about the normalized growth (locus YDR502C, strain sam2, stronger effect = lower value) of the same compound?
Answer: 0.674 (active)

Question: What about the normalized growth (locus YEL003W, strain gim4, stronger effect = lower value) of the same compound?
Answer: 0.932 (inactive)

Question: And the normalized growth (locus YEL037C, strain rad23, stronger effect = lower value)?
Answer: 0.977 (inactive)

Question: What about the normalized growth (locus YEL061C, strain CIN8 (second series), stronger effect = lower value) of the same compound?
Answer: 0.999 (inactive)

Question: And the normalized growth (locus YEL061C, strain CIN8, stronger effect = lower value)?
Answer: 0.406 (active)

Question: And the normalized growth (locus YER015W, strain faa2, stronger effect = lower value)?
Answer: 0.909 (active)

Question: And the normalized growth (locus YER016W, strain bim1, stronger effect = lower value)?
Answer: 0.989 (inactive)

Question: What about the normalized growth (locus YER110C, stronger effect = lower value) of the same compound?
Answer: 0.981 (inactive)

Question: What about the normalized growth (locus YER111C, strain swi4, stronger effect = lower value) of the same compound?
Answer: 0.939 (inactive)

Question: And the normalized growth (locus YER155C, strain BEM2 (second series), stronger effect = lower value)?
Answer: 0.909 (inactive)

Question: What about the normalized growth (locus YER155C, strain BEM2, stronger effect = lower value) of the same compound?
Answer: 0.544 (active)

Question: And the normalized growth (locus YER167W, strain BCK2, stronger effect = lower value)?
Answer: 0.545 (active)

Question: What about the normalized growth (locus YFR010W, strain ubp6, stronger effect = lower value) of the same compound?
Answer: 0.946 (inactive)

Question: And the normalized growth (locus YGL078C, strain dbp3, stronger effect = lower value)?
Answer: 0.93 (inactive)

Question: What about the normalized growth (locus YGL086W, strain mad1, stronger effect = lower value) of the same compound?
Answer: 0.67 (active)

Question: What about the normalized growth (locus YGL167C, strain pmr1, stronger effect = lower value) of the same compound?
Answer: 0.986 (inactive)

Question: What about the normalized growth (locus YGL173C, strain kem1, stronger effect = lower value) of the same compound?
Answer: 0.887 (active)

Question: And the normalized growth (locus YGL227W, strain vid30, stronger effect = lower value)?
Answer: 1 (inactive)

Question: What about the normalized growth (locus YGL240W, strain doc1, stronger effect = lower value) of the same compound?
Answer: 0.994 (inactive)

Question: And the normalized growth (locus YGL248W, strain PDE1, stronger effect = lower value)?
Answer: 0.257 (active)

Question: What about the normalized growth (locus YGL253W, strain hxk2, stronger effect = lower value) of the same compound?
Answer: 0.937 (inactive)

Question: What about the normalized growth (locus YGR078C, strain PAC10, stronger effect = lower value) of the same compound?
Answer: 0.457 (active)

Question: And the normalized growth (locus YGR135W, strain pre9, stronger effect = lower value)?
Answer: 0.586 (active)

Question: And the normalized growth (locus YGR252W, strain gcn5, stronger effect = lower value)?
Answer: 0.557 (active)

Question: What about the normalized growth (locus YHR013C, strain ard1, stronger effect = lower value) of the same compound?
Answer: 0.947 (inactive)

Question: What about the normalized growth (locus YHR027C, strain rpn1, stronger effect = lower value) of the same compound?
Answer: 0.932 (inactive)

Question: And the normalized growth (locus YHR030C, strain SLT2, stronger effect = lower value)?
Answer: 0.197 (active) and 0.903 (inactive)

Question: What about the normalized growth (locus YHR079C, strain IRE1 (second series), stronger effect = lower value) of the same compound?
Answer: 0.722 (active)

Question: And the normalized growth (locus YHR079C, strain IRE1, stronger effect = lower value)?
Answer: 0.926 (inactive)

Question: And the normalized growth (locus YHR094C, strain hxt1, stronger effect = lower value)?
Answer: 0.888 (active)

Question: And the normalized growth (locus YHR129C, strain ARP1, stronger effect = lower value)?
Answer: 0.457 (active)

Question: And the normalized growth (locus YHR142W, strain chs7, stronger effect = lower value)?
Answer: 0.948 (inactive)

Question: And the normalized growth (locus YHR200W, strain rpn10, stronger effect = lower value)?
Answer: 0.724 (active)

Question: And the normalized growth (locus YIL066C, strain RNR3, stronger effect = lower value)?
Answer: 0.227 (active)

Question: And the normalized growth (locus YIL073C, strain SPO22, stronger effect = lower value)?
Answer: 0.137 (active)

Question: What about the normalized growth (locus YIL125W, strain kgd1, stronger effect = lower value) of the same compound?
Answer: 0.933 (inactive)

Question: What about the normalized growth (locus YIR030C, strain dcg1, stronger effect = lower value) of the same compound?
Answer: 0.811 (active)

Question: What about the normalized growth (locus YJL092W, strain hpr5, stronger effect = lower value) of the same compound?
Answer: 0.983 (inactive)

Question: And the normalized growth (locus YJL095W, strain BCK1 (second series), stronger effect = lower value)?
Answer: 0.961 (inactive)

Question: What about the normalized growth (locus YJL095W, strain BCK1, stronger effect = lower value) of the same compound?
Answer: 0.145 (active) and 0.912 (inactive)

Question: What about the normalized growth (locus YJL115W, strain asf1, stronger effect = lower value) of the same compound?
Answer: 0.999 (inactive)

Question: And the normalized growth (locus YJL129C, strain trk1, stronger effect = lower value)?
Answer: 1 (inactive)

Question: What about the normalized growth (locus YJL134W, strain LCB3, stronger effect = lower value) of the same compound?
Answer: 0.677 (active)

Question: And the normalized growth (locus YJL154C, strain vps35, stronger effect = lower value)?
Answer: 1 (inactive)

Question: And the normalized growth (locus YJL164C, strain tpk1, stronger effect = lower value)?
Answer: 0.91 (active)

Question: What about the normalized growth (locus YJL166W, strain qcr8, stronger effect = lower value) of the same compound?
Answer: 0.919 (inactive)

Question: What about the normalized growth (locus YJL168C, strain set2, stronger effect = lower value) of the same compound?
Answer: 0.916 (active)

Question: And the normalized growth (locus YJL187C, strain SWE1 (second series), stronger effect = lower value)?
Answer: 0.161 (active)

Question: And the normalized growth (locus YJR043C, strain POL32, stronger effect = lower value)?
Answer: 0.255 (active)

Question: What about the normalized growth (locus YJR066W, strain TOR1, stronger effect = lower value) of the same compound?
Answer: 0.885 (inactive)

Question: What about the normalized growth (locus YJR075W, strain HOC1, stronger effect = lower value) of the same compound?
Answer: 0.468 (active)
